The results in this text go back to PubChem BioAssay AID1053124 (Broad Institute, 2014).

Results with a measured potency or affinity are listed apart. The source made the active and inactive calls.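 Rule for the calls: active = cell killing whose fitted half-effect concentration is at most twice the top valid dose tested; inconclusive = flat curve with 30 to 70% killing, or a poor fit; inactive = effect in the rising direction, plus the rest.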

The nature of this assay: A549 cell cytotoxicity, dose response, cytotoxicity control, ATP luminescence, cherry-pick, set 2 (AID 1053124). The note with it: A549 viability, ATP luminescence (CellTiter-Glo), 72 h; series mostly up to 26 µM.
For the compound `CCCOc1c(Br)cc(C2C3=C(CCCC3=O)N(C)C3=C2C(=O)CCC3)cc1OC`, the call was inactive.

`CN1CCc2c(sc(NC(=O)C3CCCCC3)c2C(N)=O)C1`: the compound was classed as inactive. With `C#CCOc1ccc(C2C(C#N)=C(N)Oc3cc(O)ccc32)cc1` (stereo not given), the outcome was inactive.

For the compound `CC(C)CCn1c(CN2CC(C)OC(C)C2)nc2c1c(=O)n(C)c(=O)n2C` (stereo not given), the outcome was inactive. As for `CCOc1ccc2nc(NCCNC(=O)CC)c(C#N)cc2c1`, the call was inactive.

Regarding `CC/C(C)=N\Nc1nc(-c2cc3cc(OC)ccc3oc2=O)cs1`, the compound was called inactive.

Regarding `CCOC(=O)c1cc2c(=O)n3ccccc3nc2n(C(C)C)c1=NC(=O)c1ccco1`, the compound was classed as inactive. Take `Cc1nc(CCNC(=O)Cc2ccc(Cl)cc2)cs1`: the result was inactive.

Turning to `CCN(CC)CCCNc1nc(C)cc(COC)c1C#N`, the outcome was inactive. In the case of `COc1ccc(C2C(C#N)=C(N)Oc3cc(O)ccc32)cc1Cl` (stereo not given) it was “inactive”; in that of `Cc1cc(-n2c(=O)c(C#N)cc3c(=O)n4cccc(C)c4nc32)no1`, “inactive”. In the case of `CCOC(=O)c1cc2c(=O)n3ccccc3nc2n(CCCOC)c1=NC(=O)c1ccncc1` it was “inactive”; in that of `Cn1nc(-c2ccc(Cl)cc2)c2cc(C(=O)N3CCN(c4ccccc4)CC3)sc21`, “inactive”. In the case of `O=C(/C=C/c1ccccc1)C1=C(O)C(=O)N(CCO)C1c1ccc2c(c1)OCO2` (stereo not given) it was “inactive”. For the compound `CCOc1ccccc1N=c1oc2cc(O)ccc2cc1C(=O)NCC1CCCO1` (stereo not given), the compound was classed as inactive. In the case of `N#CC1=C(N)OC2=C(C(=O)CCC2)C1c1cc2c(cc1Br)OCO2` (stereo not given), the compound was called inactive.

With `CCN(c1ccccc1)S(=O)(=O)c1ccc(OC)c(NC(=O)CN(C)C)c1`, the call was inactive. In the case of `CC(=O)Oc1ccc2cc(-c3nc4ccccc4n3C)c(=O)oc2c1` it was “inactive”; in that of `CCOC(=O)c1oc2c(CN3CCN(CCO)CC3)c(O)c(CC)cc2c(=O)c1-c1nc2ccccc2s1`, “inactive”; in that of `O=c1oc2c(CN3CCCCC3)c(O)ccc2cc1-c1nc2ccccc2[nH]1`, “inactive”. Take `C=CCn1c(=N)c(C#N)cc2c(=O)n3ccccc3nc21`: the result was inactive. Consider `CCCOc1ccccc1/C=C1\SC(N)=NC1=O`, for which the compound was classed as inactive.

Consider `O=C(O)C1=CC[C@@H](c2ccc(Cl)cc2)N(S(=O)(=O)c2ccc(Cl)cc2)[C@H]1c1ccc(F)cc1`, for which the call was inactive.

In the case of `O=C(c1ccc(F)cc1)C1CCN(C(=O)Nc2ccccc2Cl)CC1`, the compound was called inactive. In the case of `N#Cc1c(NCCCO)nc(NCc2ccccc2)c2c1CCN(Cc1ccccc1)C2` it was “inactive”; in that of `CC1=C(C(=O)N2CCN(c3cc(C)ccc3C)CC2)C2(CCCCC2)OC1=O`, “inactive”. As to `Cc1cc(CNC(=O)c2ccc3c(c2)OCO3)c2ccccc2n1`, the result was inactive. The same measure for `CCC(Sc1nc(N)c(NC(=O)c2ccc(OC)cc2)c(=O)[nH]1)C(=O)O` (stereo not given): “inactive”; for `Clc1cccc(CN2CCN(Cc3nc(CCc4ccccc4)no3)CC2)c1`: “inactive”.

For the compound `N#Cc1c2ccc(OCC(N)=O)cc2n2ccccc12`, the compound was called inactive. `N#C/C(=C\c1ccc(N2CCOCC2)o1)C(=O)NCCc1ccccc1`: the outcome was inactive. In the case of `CCOc1ccc2nc(NCCCNC(=O)c3cc(OC)c(OC)c(OC)c3)c(C#N)cc2c1` it was “inactive”. Regarding `CCOc1ccc(S(=O)(=O)Nc2ccc(C(=O)N(CC)CC(=O)NCc3cccs3)cc2)cc1`, the compound was called inactive. The same measure for `COc1ccccc1N1CCN(C2CCC(C)CC2)CC1` (stereo not given): “inactive”; for `CCOC(=O)c1c2ccc(OCC(=O)NN)cc2n2ccccc12`: “inactive”; for `Cc1c(C(=O)NCc2cccc(C(F)(F)F)c2)sc(=O)n1Cc1ccc(C(=O)N(C)C)cc1`: “inactive”. In the case of `N=c1oc2cc(O)ccc2cc1C(=O)Nc1nc2ccccc2s1` it was “inactive”; in that of `Cc1cccn2c(=O)c3cc(C(N)=S)c(=N)n(CCCN4CCOCC4)c3nc12`, “inactive”. Regarding `Cc1cc2cc(CNC(=O)c3ccco3)ccc2n1C`, the call was inactive. In the case of `Cc1cc(OC(=O)c2ccccc2Cl)ccc1N1C(=O)CCC1=O`, the outcome was inactive.
